Source: PubChem BioAssay (several laboratories)
CYP2C19 inhib: blockers of cytochrome P450 2C19 activity – biochemical, luminescence, ADME assay, primary screen | P33261 | CYP2C19 Supersomes, luciferin-H EGE luminescence, 30 min | hit rate 21% among 96,000 | inhibition, % at 5 µM | AID 778, 2007;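 active = CYP2C19 inhibition above a set limit at 5 µM in the primary screen, cut at about 50% in these data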;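 also: plate controls were negative control wells for no effect and 2.5 mM tranylcypromine positive control for full effect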
Target sequence (P33261 whole entry, looked up): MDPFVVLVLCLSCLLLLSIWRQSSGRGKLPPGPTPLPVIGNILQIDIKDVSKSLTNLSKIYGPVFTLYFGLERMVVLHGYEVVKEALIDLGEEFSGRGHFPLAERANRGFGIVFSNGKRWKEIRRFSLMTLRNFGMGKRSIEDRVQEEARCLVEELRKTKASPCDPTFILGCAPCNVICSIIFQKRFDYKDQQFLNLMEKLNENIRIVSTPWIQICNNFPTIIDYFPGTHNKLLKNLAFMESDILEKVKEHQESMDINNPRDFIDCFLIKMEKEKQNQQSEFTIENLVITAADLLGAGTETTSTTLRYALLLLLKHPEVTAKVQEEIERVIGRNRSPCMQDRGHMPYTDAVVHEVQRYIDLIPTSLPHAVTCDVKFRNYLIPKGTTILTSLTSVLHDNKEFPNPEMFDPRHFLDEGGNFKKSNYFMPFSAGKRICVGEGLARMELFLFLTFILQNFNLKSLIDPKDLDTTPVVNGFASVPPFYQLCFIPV
Plk1 PBD FP: Plk1 polo box domain binding inhibitors, primary screen, biochemical, fluorescence polarization; Serine/threonine-protein kinase PLK1 (Homo sapiens), P53350; Plk1 PBD phosphopeptide binding; inhibition, %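 (tested at about 20 µM)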; hit rate 0.13% among 97,000; in the data active = inhibition above about 34%, passing the limit was not always enough
CYP2C9 act: human CYP2C9 activators, primary screen, biochemical, luminescence; Cytochrome P450 2C9 (Homo sapiens), P11712; activation factor at 5 µM; recombinant CYP2C9, luciferin-H conversion; stronger effect = higher value; factor 1 = untreated enzyme, 0 = blocked; hit rate 1.4% among 96,000; AID 1024, 2008;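 active = activation factor of 2 or more for CYP2C9 at a 5 µM dose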;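 also: 0 = sulfaphenazole-blocked wells and 1 = vehicle-only wells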
CYP2C19 act: human CYP2C19 activators, primary screen, biochemical, luminescence. activation factor at 5 µM. recombinant CYP2C19, luciferin-H EGE luminescence; stronger effect = higher value; 0 = fully inhibited enzyme, 1 = untreated enzyme. 96,000 tested, under 10 active. AID 1025, 2008;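 active = activation factor of at least 2 at 5 µM in the primary screen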;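 also: 0 = wells with 2.5 mM tranylcypromine and 1 = vehicle-only wells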
CYP2C9 inhib: blockers of cytochrome P450 2C9 activity – biochemical, luminescence, ADME assay, primary screen. P11712. CYP2C9 Supersomes, luciferin-H conversion. inhibition, % at 5 µM. hit rate 20% among 96,000;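 active = blocking of liver enzyme CYP2C9 beyond about 50% at 5 µM, limit read from the data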
PLK1 inh: human PLK1 kinase inhibitors, primary screen, biochemical, TR-FRET; Serine/threonine-protein kinase PLK1 (Homo sapiens), P53350; recombinant PLK1 kinase, TR-FRET peptide phosphorylation; inhibition, % at 10 µM; hit rate 0.53% among 97,000; AID 619, 2007;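 active = inhibition of 50% or more in the single-concentration screen; inactive = inhibition below 50%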;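 also: 0% = DMSO max control and 100% = H-89 dihydrochloride min control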
Numbers without * were called inactive; x = no result given. The list is not random: actives were taken first. Their share in the collection is about 28%.

SMILES	CYP2C19 inhib	Plk1 PBD FP	CYP2C9 act	CYP2C19 act	CYP2C9 inhib	PLK1 inh
OCCNc1nc(OCC(F)(F)F)nc(N2CCN(C34CC5CC(CC(C5)C3)C4)CC2)n1	-7.3	x	0.8	1.1	23.0	x
C=CCn1c(SCc2cc(=O)n3ccsc3n2)nc2sc(C)c(C)c2c1=O	-0.1	x	0.8	1	18.6	x
Nc1cccc(Cl)c1N1CCOCC1	10.7	13.2	1	0.9	-0.2	-1.7
CCN(CC)C(=O)C(C)OC(=O)COc1ccc(Cl)cc1C (stereo not given)	40.3	15.9	1	0.6	-4.1	-10.0
Cc1c(C(=O)N2CCN(Cc3ccccc3)CC2)sc2ncnc(N3CCOCC3)c12	54.7*	x	0.7	0.5	32.3	x
COc1ccc2oc(C(F)(F)C(F)(F)F)cc(=O)c2c1	1.6	-11.8	0.9	1	7.1	-13.3
Cc1c(C(=O)NCc2ccc3c(c2)OCO3)oc2ccc(S(=O)(=O)N3CCCCCC3)cc12	24.0	x	0.3	0.8	67.9*	x
COc1ccc(S(=O)(=O)N2CCCC2C(=O)Nc2ccc(C(C)=O)cc2)cc1 (stereo not given)	57.3*	x	0.7	0.4	29.8	x
Cc1ccc(-c2nn(CC(N)=O)c(=O)c3ccccc23)cc1S(=O)(=O)N(C)C	-24.4	-10.0	0.4	1.2	58.8*	-12.9
CCOc1ccc(CNC(=O)c2cc3oc4ccccc4c3n2C)cc1	22.9	-15.5	0.5	0.8	52.2*	-3.7
CN(C)C=Nc1ncc2c3ccccc3n(Cc3ccccc3)c2c1C#N	-1.9	x	0.8	1	23.4	x
CC(C)OC(=O)c1cccnc1SCc1cc(=O)n2ccccc2n1	31.6	12.2	0.5	0.7	51.7*	3.1
CCNS(=O)(=O)c1ccc(C(=O)Nc2ccccc2)cc1	-10.8	-27.6	0	1.1	96.9*	4.0
COc1ccc(NC(=O)CC2Oc3ccccc3NC2=O)cc1 (stereo not given)	22.7	x	1	0.8	3.9	x
CCCCn1c(-c2ccc([N+](=O)[O-])cc2)n[nH]c1=S	-4.7	22.5	1	1	-0.5	-12.3
CCC(=O)Nc1ccc(N2CCCCC2)c(C(=O)Nc2ccccc2C)c1	53.1*	-5.0	0.8	0.5	21.1	-4.6
O=C(C1CCN(S(=O)(=O)c2cccc3nsnc23)CC1)N1CCc2ccccc21	50.7*	1.9	0.6	0.5	43.5	1.1
CCSc1nnc(NC(=O)C2CC=CCC2C(=O)O)s1 (stereo not given)	-0.2	-5.5	0.2	1	79.2*	0.3
O=c1[nH]c(CN2CCCCC2)nc2c1C1(CCCC1)Cc1ccccc1-2	x	-13.9	x	x	x	-9.3
CCc1ccc2c(CN3CCN(S(=O)(=O)c4ccc5c(c4)OCCO5)CC3)cc(=O)oc2c1	46.0	-16.8	0.5	0.5	53.4*	-12.2
COCCNS(=O)(=O)c1ccc2c(c1)n(C)c(=O)n2C	5.9	13.7	0.9	0.9	10.3	1.5
CN(C)S(=O)(=O)c1cccc(-c2nnc(SCc3cc(Cl)cc4c3OCOC4)n2N)c1	43.0	14.8	0.2	0.6	81.8*	-2.9
COc1ccc(N2CCN(C(=O)c3ccc(S(=O)(=O)N4CCOCC4)cc3)CC2)cc1	-0.3	-11.0	1	1	0.9	-16.0
O=C1CC(Sc2nnc(-c3ccccc3)o2)C(=O)N1c1ccccc1 (stereo not given)	13.0	-23.6	0.9	0.9	11.6	-11.3
CCCN1Cc2cccc(C(=O)Nc3ccc4c(c3)OCO4)c2C1=O	10.0	x	0.4	0.9	59.8*	x
SMILES	CYP2C19 inhib	Plk1 PBD FP	CYP2C9 act	CYP2C19 act	CYP2C9 inhib	PLK1 inh
Cc1cccc(NC(=S)NNC(=O)c2ccc(Br)o2)c1	22.9	-15.1	0.4	0.8	56.3*	-17.1
O=C(NCc1ccccn1)c1cn(CCc2ccccc2)nn1	-4.7	7.8	1.1	1	-13.4	-21.4
Cc1ccnc2nc(C(=O)Nc3nccs3)nn12	5.0	1.5	1	0.9	2.2	-6.3
O=C(CCCNS(=O)(=O)c1cccc2nsnc12)NCc1ccc(Cl)cc1	15.2	-6.9	1.6	0.8	-55.2	-0.9
O=C(c1ccc(NS(=O)(=O)c2ccccc2)cc1)N1CCCC1	76.4*	-21.7	0.1	0.2	92.8*	-11.8
CCOc1ccccc1OCCOCCN1CC(C)OC(C)C1 (stereo not given)	-1.8	8.2	1.1	1	-12.6	-3.5
COc1ccccc1Nc1nnc(SCC(=O)N2CCCC2=O)s1	56.8*	21.6	2.7*	0.4	-167.2	-3.3
COCCN(C(=O)Nc1ccccc1)c1ccccc1C	x	-19.1	x	x	x	-14.9
COc1cc(NC(=O)CC2NCCNC2=O)cc(OC)c1 (stereo not given)	-11.3	37.5	1	1.1	-1.6	-9.7
C/C(CC1CC(COCC(C)C)OC1=O)=N\Nc1nc(-c2ccccc2)cs1 (stereo not given)	89.0*	57.2	0.3	0.1	72.0*	-7.9
O=C(CSc1nnc(-c2cccs2)n1-c1ccccc1)Nc1ccccc1	4.1	2.7	0.9	1	8.8	-44.5
CCc1[nH]nc2c1C1(C(=O)N(Cc3ccccc3)c3ccccc31)C(C#N)=C(N)O2 (stereo not given)	85.1*	-13.5	0.1	0.1	88.0*	-4.3
N/C(=N\S(=O)(=O)c1cccs1)c1ccccc1	92.3*	9.5	1.5	0.1	-47.1	-9.8
COCCn1c(=O)[nH]c2cc(C(=O)NCCN3CCN(c4cccc(Cl)c4)CC3)ccc2c1=O	x	-9.0	x	x	x	-11.9
Cc1sc2nc(SCc3nnc(-c4cccs4)o3)n(C3CCCC3)c(=O)c2c1C	26.5	-10.6	0.2	0.7	82.8*	-7.6
Cc1[nH]nc(-c2ccc(OCc3cnn(-c4ccccc4)c3)c(C)c2O)c1Oc1ccccc1	6.6	14.3	0.8	0.9	22.8	-8.4
CCC(C)NC(=O)CNC(=O)Cn1c(C)cc2ccccc2c1=O (stereo not given)	11.3	x	1.2	0.9	-23.9	x
Cc1ccc(Cn2ccc(NC(=O)c3cc(CC(C)C)on3)n2)cc1	22.7	x	0.1	0.8	89.6*	x
O=S(=O)(Nc1cc(Cl)ccn1)c1ccc(Cl)cc1	47.2	-21.8	0.3	0.5	74.0*	-14.1
O=C(C1CC(c2ccc(F)cc2)=NO1)N1CCCc2ccccc21 (stereo not given)	52.1*	-3.5	2.4*	0.5	-137.6	-9.7
COc1ccc(-c2cc(C(=O)OCC(=O)N3CCCC3)c3ccccc3n2)cc1	50.1*	-8.2	0.2	0.5	77.8*	-2.1
COc1cc(NC(=O)c2cccc3c2C(=O)N(Cc2cccnc2)C3)cc(OC)c1OC	48.2	x	0.3	0.5	68.7*	x
